Bioassay records (PubChem BioAssay)
TexasRed fluor = Texas Red fluorescence interference in TRb-SRC2 counter-screen | TRb/SRC2 Texas Red total fluorescence interference | Potency, µM (series often up to 106 µM), without a hit: at the top dose fluorescence change, negative = quenching | actives 0.29% (n = 280,000) | AID 1479; active means well fitted curve in either direction with a large enough effect; inconclusive means small, poorly fitted or top-dose-only effect; further: potency means the concentration at half of the fitted maximal effect; on the % scale 0 is the no-effect control and ±100 the full control effect
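Human TRb ligand-binding domain at 0.6 uM with 20 nM Texas Red SRC2 peptide in Tris buffer containing 1 uM T3 and 5% DMSO, incubated with compound 5 h at ambient temperature. Total fluorescence (555/632 nm) calculated as parallel + 2 × perpendicular.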
TCR act = activates T cell receptor signaling; primary human leukocytes, anti-CD3, IL-2 HTRF, 48 h; Potency, µM (series often up to 9.22 µM), for inactives: at the highest dose activation of IL-2 secretion, actives largely listed as activators; 330,000 tested, under 10 active; further: % of control where 0% means no effect
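IL-2 release read by HTRF sandwich (Eu cryptate donor, d2 acceptor, 665 nm emission) after 48 hr exposure of primary human leukocytes to compound together with anti-CD3 beads in the absence of co-stimulatory signals.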
FBPA coupling cs = counter-screen for Giardia aldolase inhibitors: coupling enzyme system. coupling enzyme system counterscreen, AmpLite Red fluorescence. activity change, negative = inhibition, % at 58.2 µM, hits read low. actives 0.67% (n = 290,000). AID 2472; in the data active means activity change below about -30%; further: on the % scale 0 is the no-effect control and ±100 the full control effect
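Fluorescence at 525 nm excitation and 598 nm emission measured inhibition of the coupled detection system without aldolase. Compounds (at 57.5 uM final) were preincubated 10 min at room temperature with coupling enzyme reagent before a 20 min substrate/AmpLite Red step.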
TSHR antagonist = blocks TSH signaling through the human TSH receptor; P16473; TSHR-expressing cells, TSH-stimulated cAMP HTRF, 2 h; active compounds read low; activity change, negative = inhibition, % at 11.5 µM; actives 0.2% (n = 330,000);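 active means activity change below a set negative limit, meaning inhibition stronger than a set level, cut at about -70% in these data; inconclusive means activity change between two set negative limits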; further: on the % scale 0 is the no-effect control and ±100 the full control effect
Target sequence (P16473 whole entry, looked up): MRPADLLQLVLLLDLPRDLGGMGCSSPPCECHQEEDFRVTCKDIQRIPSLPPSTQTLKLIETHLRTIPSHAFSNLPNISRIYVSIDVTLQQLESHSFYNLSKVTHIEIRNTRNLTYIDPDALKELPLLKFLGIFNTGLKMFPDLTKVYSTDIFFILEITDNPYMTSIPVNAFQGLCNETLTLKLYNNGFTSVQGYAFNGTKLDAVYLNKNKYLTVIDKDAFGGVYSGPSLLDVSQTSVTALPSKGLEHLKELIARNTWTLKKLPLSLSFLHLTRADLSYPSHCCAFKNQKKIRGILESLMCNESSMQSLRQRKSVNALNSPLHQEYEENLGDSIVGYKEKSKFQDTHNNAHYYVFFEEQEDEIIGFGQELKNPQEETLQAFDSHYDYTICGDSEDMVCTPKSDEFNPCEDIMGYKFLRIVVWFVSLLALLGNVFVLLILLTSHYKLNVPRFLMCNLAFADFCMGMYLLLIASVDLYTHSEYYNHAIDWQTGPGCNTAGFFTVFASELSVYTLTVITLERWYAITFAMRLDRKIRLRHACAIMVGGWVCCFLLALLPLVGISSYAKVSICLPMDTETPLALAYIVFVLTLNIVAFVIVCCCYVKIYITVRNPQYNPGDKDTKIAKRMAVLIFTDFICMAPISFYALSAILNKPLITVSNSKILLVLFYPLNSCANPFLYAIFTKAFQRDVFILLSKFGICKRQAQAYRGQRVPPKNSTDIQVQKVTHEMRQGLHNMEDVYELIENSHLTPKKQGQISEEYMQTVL
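Competitive HTRF cAMP read-out (cryptate anti-cAMP antibody, cAMP-d2; 30 min, room temperature) in freshly harvested TSHR cells. Compounds added before TSH at EC80 (4nM final), followed by 2 hours' incubation at 37 deg C.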
TRb SRC2 PPI = TRbeta-SRC2 interaction inhibition; P10828; TRbeta-SRC2 peptide binding, fluorescence polarization; receptor liganded with 1 µM T3; Potency, µM (highest dose often 106 µM), inactives show at the top dose activity change, negative = inhibition, usual class: inhibitors; actives 0.065% (n = 280,000);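 further: potency means the concentration at half of the fitted maximal effect; plate controls were bound peptide for no effect and peptide without receptor for full effect; nearly all actives have a fitted effect of over 50% in size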
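TRb LBD 0.6 uM + Texas Red SRC2 peptide 20 nM, 1 uM T3, Tris buffer w/ 5% DMSO; compound pinned, 5 h RT; FP read ex 555/em 632; normalized to unbound and bound controls.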
NPSR antagonist = antagonists of human neuropeptide S receptor cAMP signaling | CHO-NPSR cells, cAMP TR-FRET, antagonist mode | actives 1% (n = 220,000) | Q6W5P4 | Potency, µM (top dose mostly 38.3 µM), for inactives: top-dose activity change, negative = inhibition, actives largely listed as inhibitors; further: potency means the concentration at half of the fitted maximal effect; on the % scale 0 is the no-effect control and ±100 the full control effect; nearly all actives have a fitted effect of over 50% in size
Starred values were filed as active, the others as inactive; [ ] = remark or other dose. Only some compounds are listed: those with a hit (about 1% of all), similar ones and a draw of the others. Unless noted, the call rests on the fitted dose curve; in most records, active means well fitted curve in the direction sought with a large enough effect; inconclusive means small, poorly fitted or top-dose-only effect, or another doubt; inactive means no such curve, though single readings can be large; an effect the other way counts as inactive or inconclusive.

What do the screens show for `Cc1ccc(Cl)cc1N1CCN(S(=O)(=O)c2ccc3c(c2)CC(C)N3C(=O)C2CCC2)CC1` (configuration not stated)?
TexasRed fluor: 15.8µM*[quencher]; TRb SRC2 PPI: -13.1%

Results for CCCOc1ccc(/C(O)=C2/C(=O)C(=O)N(CCCN3CCOCC3)C2c2ccncc2)cc1 (configuration not stated) ?
TexasRed fluor: 1.3%; FBPA coupling cs: -62.1*; TSHR antagonist: 38.5; TRb SRC2 PPI: 2.2%; NPSR antagonist: -17.2%[46.1 µM]

Results for Cc1cccc(N2CCN(C(=O)Cn3nc(Cc4cccnc4)c4ccccc4c3=O)CC2)c1C ?
TexasRed fluor: -2.7%; TRb SRC2 PPI: 0.3%

Results for CC(Oc1ccccc1)C(=O)Nc1ccccc1C(=O)OCc1cc(=O)n2nc(C(C)C)sc2n1 (configuration not stated) ?
TexasRed fluor: 0.0%; TRb SRC2 PPI: -8.2%

What do the screens show for `CN(C)c1cccc2c1c(NC(=O)c1ccc(Cl)cc1)nn2C`?
TexasRed fluor: -4.2%; TCR act: 11.4%; FBPA coupling cs: -36.7*; TSHR antagonist: -9.9; TRb SRC2 PPI: -3.3%; NPSR antagonist: -6.7%[7.67 µM]

How did CCOC(=O)C1(CCOc2ccccc2)CCN(Cc2cc(OC)ccc2OC)CC1 do in these assays?
TCR act: -2.0%; FBPA coupling cs: 1.6; TSHR antagonist: -1.6

Results for CN1c2ccccc2C(C)(C)[C@]12C=Cc1cc(O)ccc1O2 ?
TexasRed fluor: 12.8%; TCR act: -0.4%; FBPA coupling cs: -8.6; TSHR antagonist: -15.9; TRb SRC2 PPI: 5.2%; NPSR antagonist: 12.6µM*

Results for CC(c1ccccc1)N1CCn2c(nc3cc(NC(=O)NC4CCCCC4)ccc32)C1 (configuration not stated) ?
TexasRed fluor: 3.2%; TCR act: 0.2%; FBPA coupling cs: -46.1*; TSHR antagonist: 9.9; TRb SRC2 PPI: -16.1%; NPSR antagonist: -5.0%[46.1 µM]

What do the screens show for `COc1cc(-c2cc(OC)c3c(C)oc(C)c3c(=O)c2)ccc1OC(=O)c1cccc(Cl)c1`?
TexasRed fluor: 501µM*[quencher]; TRb SRC2 PPI: inconclusive

How did Clc1ccc(-c2noc(-c3cccnc3NCc3ccco3)n2)cc1 do in these assays?
TexasRed fluor: 0.3%; TRb SRC2 PPI: 1.5%

How did CCc1ccccc1NC(=O)c1cnc2sc(N3CCCC3)nn2c1=O do in these assays?
TexasRed fluor: 35.5µM*[quencher]; TRb SRC2 PPI: -15.9%

What do the screens show for `COc1ccc2[nH]c(=O)c(CN(C(=O)c3cccc(Cl)c3)c3ccccc3C)cc2c1`?
TexasRed fluor: -20.1%; TRb SRC2 PPI: -2.4%

What do the screens show for `CCC[C@@H]1NC(=O)[C@@H](NC(C)=O)CSSC[C@@H](C(N)=O)NC(=O)CNC(=O)[C@H](Cc2c[nH]c3ccccc23)NC(=O)[C@H](CCCN=C(N)N)NC(=O)[C@H](Cc2ccc3ccccc3c2)NC(=O)[C@H](Cc2cnc[nH]2)NC(=O)[C@H](CCCN=C(N)N)NC1=O`?
TexasRed fluor: -9.0%; FBPA coupling cs: 7.0; TRb SRC2 PPI: -1.3%

What do the screens show for `CCOc1cc(N2CCOCC2)c(OCC)cc1NC(=O)[C@H](C)N1C(=O)C2CC=CCC2C1=O` (some centres not stated)?
TexasRed fluor: -0.3%; TCR act: 2.5%; FBPA coupling cs: -0.5; TSHR antagonist: -31.6; TRb SRC2 PPI: 2.9%; NPSR antagonist: -2.2%

Results for CC(C)(C)C(=O)Nc1cc(-c2cccc(Br)c2)nn1-c1ccccc1 ?
TexasRed fluor: -1.2%; TRb SRC2 PPI: -6.8%

How did O=C(N/N=C/c1ccc(N2CCOCC2)o1)c1cccc([N+](=O)[O-])c1 do in these assays?
TexasRed fluor: 8.7%; TCR act: 2.3%[46.1 µM]; FBPA coupling cs: -43.9*; TSHR antagonist: 6.1; TRb SRC2 PPI: -3.9%; NPSR antagonist: -23.8%

What do the screens show for `COc1ccc(-c2cc(C(F)(F)F)n3nc(C(=O)Nc4cc(C(F)(F)F)ccc4Cl)cc3n2)cc1OC`?
TexasRed fluor: 5.3%; TRb SRC2 PPI: 8.5%

How did COc1ccccc1CNC(=O)CSCc1nc(-c2ccc(OC)c(OC)c2)oc1C do in these assays?
TexasRed fluor: 3.2%; TRb SRC2 PPI: -0.7%

What do the screens show for `COc1ccc(C2C(=O)c3ccccc3C2=O)cc1OC`?
TexasRed fluor: -5.5%; TCR act: 6.3%; FBPA coupling cs: -0.8; TSHR antagonist: 14.4; TRb SRC2 PPI: -6.9%; NPSR antagonist: 12.6µM*

Results for O=C(CSc1nnc(-c2cccs2)o1)Nc1cccc(C(F)(F)F)c1 ?
TexasRed fluor: -3.7%; TRb SRC2 PPI: 7.8%

What do the screens show for `Cc1ccc(NC(=O)CCNS(=O)(=O)c2ccc3c(c2)CCN3C(=O)C2CC2)c(Cl)c1`?
TexasRed fluor: -4.4%; TRb SRC2 PPI: -7.8%

Results for COc1ccc(CNc2ncnc3ccc(-c4ccccc4CN(C)C)cc23)c(OC)c1 ?
TexasRed fluor: -23.4%; FBPA coupling cs: -2.8; TRb SRC2 PPI: -1.4%

Results for CCOc1ccc(/C=C2/C(=N)N3OC(C)=CC3=NC2=O)cc1OC ?
TexasRed fluor: -0.4%; TCR act: 2.2%; FBPA coupling cs: 1.8; TSHR antagonist: -10.6; TRb SRC2 PPI: 0.6%; NPSR antagonist: -10.7%

What do the screens show for `CCCNC(=O)COC(=O)/C=C/c1cccc(F)c1`?
TexasRed fluor: -1.3%; TCR act: 1.5%; FBPA coupling cs: 0.7; TSHR antagonist: 10.1; TRb SRC2 PPI: -2.9%; NPSR antagonist: -3.8%

How did CCOc1cc(N2CCOCC2)c(OCC)cc1NC1=NCCCCC1 do in these assays?
TexasRed fluor: 10.2%; TCR act: 3.0%; FBPA coupling cs: -31.7*; TSHR antagonist: 7.3; TRb SRC2 PPI: -15.6%; NPSR antagonist: -24.4%[46.1 µM]

Results for Cc1ccc(CSc2nc3ccncc3n2CC(=O)Nc2cc(C)cc(C)c2)cc1 ?
TexasRed fluor: -0.9%; TCR act: -3.6%; FBPA coupling cs: -3.0; TSHR antagonist: -16.8; TRb SRC2 PPI: 9.8%; NPSR antagonist: 3.16µM*

What do the screens show for `COc1cc2c(C#N)c(N3CCN(C)CC3)nc(N)c2c(N)n1`?
TexasRed fluor: -7.7%; FBPA coupling cs: -13.3; TSHR antagonist: -5.7; TRb SRC2 PPI: -8.2%; NPSR antagonist: -1.8%[46.1 µM]

What do the screens show for `Cc1nn(CCCC(=O)NCc2ccccc2)c(=O)c2c1sc1ccccc12`?
TexasRed fluor: -4.2%; TRb SRC2 PPI: -5.2%

How did COC(=O)c1cccc(C(=O)OC)c1 do in these assays?
TexasRed fluor: -5.4%[201 µM]; TRb SRC2 PPI: -5.6%[201 µM]
